Compound activity deposited in PubChem BioAssay by Broad Institute.
MITF inh – inhibitors of MITF. TRPM1 promoter luciferase, luminescence, 24 h. inhibition, % (no concentration beside the values). 37,000 compounds, 0.28% hits. AID 2240; in the data active = inhibition above about 85%; inconclusive = no clear call, values can overlap the other calls; inactive = below about 68%;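 also: human melanocyte line stably carrying TRPM1 promoter luciferase reporter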
NOMO-1 viab – STK33 inhibitor candidate reducing NOMO-1 cell viability; inhibition, % (concentration not given with the values); 37,000 compounds, 7.5% hits; NOMO-1 AML viability, CellTiter-Glo luminescence, 72 h; in the data active = inhibition above about 80%; inconclusive = no clear call, values can overlap the other calls
Shh pathway inh – Sonic Hedgehog pathway inhibition | inhibition, % (test concentration not listed) | 22,000 compounds, 2.1% hits | Shh-LIGHT2 Gli-luciferase reporter, 30 h;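 active = mean inhibition across valid replicates above about 65%, limit read from the data; inconclusive = mean under the limit, yet half or more replicates past it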;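 also: pathway switched on by Shh-conditioned medium diluted 1 in 25 in low serum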
Numbers stand for hits. Most compounds without a hit are left out; they make up all but 7.9% or so of the library.

Screening C[C@@H]1CN([C@H](C)CO)C(=O)Cc2cc(NC(=O)Nc3ccc(C(F)(F)F)cc3)ccc2O[C@H]1CN(C)Cc1ccc(C(F)(F)F)cc1 returned MITF inh inactive, NOMO-1 viab 94.1 and Shh pathway inh inactive.
Screening COc1ccc2c(c1)O[C@H]1c3ccc(O)cc3OC[C@@H]21 returned MITF inh inactive, NOMO-1 viab inactive and Shh pathway inh inactive.
`C[C@H]1CN([C@@H](C)CO)C(=O)c2cc(NS(=O)(=O)c3cccs3)ccc2O[C@@H]1CN(C)Cc1ccc(C(=O)Nc2ccccc2N)cc1` gave MITF inh inactive and NOMO-1 viab inactive.
Screening O=C(Cn1cnc2sc(-c3ccccc3)cc2c1=O)NCc1ccco1 returned MITF inh inactive and NOMO-1 viab 116.
For Cc1ccc(S(=O)(=O)N(C)C[C@H]2Oc3c(NC(=O)c4nc5ccccc5s4)cccc3C(=O)N([C@@H](C)CO)C[C@@H]2C)cc1 the results were MITF inh inactive, NOMO-1 viab inactive and Shh pathway inh inactive.
Screening N#Cc1cccc(CSc2nnc(SCc3cccc(C#N)c3)s2)c1 returned MITF inh inactive, NOMO-1 viab inactive and Shh pathway inh 67.8.
C[C@@H]1CN([C@H](C)CO)C(=O)Cc2cc(NC(=O)Cc3cn(C)c4ccccc34)ccc2O[C@H]1CN(C)C(=O)Nc1ccc(C(F)(F)F)cc1 was read as MITF inh inactive, NOMO-1 viab inactive and Shh pathway inh 83.
For C[C@H](CO)N1C[C@H](C)[C@H](CN(C)Cc2ccncc2)Oc2ccc(NC(=O)Nc3ccc(C(F)(F)F)cc3)cc2C1=O the results were MITF inh inactive, NOMO-1 viab 86 and Shh pathway inh inactive.
Screening C[C@H]1CN([C@@H](C)CO)C(=O)Cc2cc(NC(=O)Nc3cccc4ccccc34)ccc2O[C@@H]1CN(C)CC1CCCCC1 returned MITF inh inactive, NOMO-1 viab 135.8 and Shh pathway inh inactive.
C[C@H]1CN([C@@H](C)CO)C(=O)Cc2cc(N(C)C)ccc2O[C@H]1CN(C)Cc1ccccc1 was read as MITF inh inactive, NOMO-1 viab inactive and Shh pathway inh inactive.
Screening CC(C)c1ccc(OCC(=O)Nc2ccc(Br)cc2C(=O)O)cc1 returned MITF inh inactive and NOMO-1 viab inactive.
Screening C[C@H]1CN([C@@H](C)CO)C(=O)c2cc(NC(=O)Cc3ccccc3)ccc2O[C@H]1CN(C)Cc1ccncc1 returned MITF inh inactive and NOMO-1 viab 92.4.
O=C(CSc1nc2ccc([N+](=O)[O-])cc2[nH]1)Nc1cc(C(F)(F)F)cc(C(F)(F)F)c1 was read as MITF inh 87 and NOMO-1 viab 130.
Screening COC(=O)c1cc(OC)c(OC)cc1NC(=O)CSc1nc2ccccc2o1 returned MITF inh inactive and NOMO-1 viab inactive.
`C[C@H]1CN([C@@H](C)CO)C(=O)c2cc(NC(=O)c3ccncc3)ccc2O[C@@H]1CN(C)Cc1ccc(C(F)(F)F)cc1` gave MITF inh inactive and NOMO-1 viab inactive.
CCn1c2ccccc2c2cc(NC(=O)COc3ccc([N+](=O)[O-])cc3)ccc21 was read as MITF inh inactive and NOMO-1 viab inactive.
Screening COc1ccc(CN(C)C[C@H]2Oc3ccc(NC(=O)Nc4ccc(C(F)(F)F)cc4)cc3CC(=O)N([C@@H](C)CO)C[C@@H]2C)cc1 returned MITF inh inactive, NOMO-1 viab inactive and Shh pathway inh inactive.
COc1ccc(OC)c(NC(=O)CSc2nnc(-c3cccnc3)s2)c1 was read as MITF inh inactive and NOMO-1 viab 110.
COC(=O)c1c(NC(=O)CC2Sc3ccccc3NC2=O)sc(C)c1C (stereo not given) was read as MITF inh inactive and NOMO-1 viab inactive.
COc1ccccc1-c1cc(-c2ccccc2)nc(SCC(N)=O)c1C#N was read as MITF inh inactive and NOMO-1 viab inactive.
Screening COc1ccc(OC)c(NC(=O)COc2ccc(C(=O)Nc3ccc(Cl)cc3)cc2)c1 returned MITF inh inactive and NOMO-1 viab inactive.
`C[C@]12CCC3c4ccc(OS(=O)(=O)O)cc4CCC3C1CC[C@H]2O` (stereo not given in full) gave MITF inh inactive, NOMO-1 viab inactive and Shh pathway inh inactive.
`C[C@@H]1CN([C@H](C)CO)C(=O)Cc2cc(NC(=O)Nc3ccc4c(c3)OCO4)ccc2O[C@@H]1CN(C)Cc1ccc(C(F)(F)F)cc1` gave MITF inh inactive, NOMO-1 viab 81 and Shh pathway inh inactive.
For COc1ccc(NC(=O)Nc2cccc3c2O[C@@H](CN(C)S(=O)(=O)c2ccc(F)cc2)[C@H](C)CN([C@@H](C)CO)C3=O)cc1 the results were MITF inh inactive, NOMO-1 viab inactive and Shh pathway inh inactive.
COC1CC(OC(O)C(O)C(O)C(O)C(O)CO)c2c(cc3cc(C)oc(=O)c3c2O)OC1=O (stereo not given) was read as MITF inh inactive, NOMO-1 viab inactive and Shh pathway inh inactive.
Screening C[C@@H]1CN([C@H](C)CO)C(=O)c2cc(NC(=O)CCN3CCOCC3)ccc2O[C@H]1CN(C)C returned MITF inh inactive, NOMO-1 viab inactive and Shh pathway inh inactive.
For O=C(CSc1nc(Nc2ccccc2)nc(N2CCOCC2)n1)Nc1ccccc1Cl the results were MITF inh inactive and NOMO-1 viab inactive.
`COC(=O)c1cccc(NC(=O)CN2C(=O)c3ccccc3S2(=O)=O)c1C` gave MITF inh inactive and NOMO-1 viab inactive.
For C=C[C@H]1CN2CC[C@H]1C[C@@H]2C(O)c1ccnc2ccc(OC)cc12 (stereo not given in full) the results were MITF inh inactive, NOMO-1 viab inactive and Shh pathway inh inactive.
Screening C[C@@H]1CN([C@@H](C)CO)C(=O)c2cc(NC(=O)Nc3ccc(C(F)(F)F)cc3)ccc2O[C@@H]1CN(C)Cc1ccc(-c2ccccc2)cc1 returned MITF inh inactive, NOMO-1 viab 126 and Shh pathway inh inactive.
For CCOC(=O)c1c[nH]c2c(C)c(Cl)ccc2c1=O the results were MITF inh inactive and NOMO-1 viab inactive.
For Cc1ccc([N+](=O)[O-])cc1NC(=O)CN(C)S(=O)(=O)c1cc(Cl)ccc1Cl the results were MITF inh inactive and NOMO-1 viab inactive.
`Cc1noc(C)c1NC(=O)N(C)C[C@@H]1Oc2c(NC(=O)Nc3cccc4ccccc34)cccc2C(=O)N([C@@H](C)CO)C[C@H]1C` gave MITF inh inactive, NOMO-1 viab inactive and Shh pathway inh inactive.
Screening O=C1C(SCCO)=C(SCCO)C(=O)c2ccccc21 returned MITF inh 103, NOMO-1 viab 114 and Shh pathway inh 104.
For Cc1cc(C)n2nc(SCC(=O)Nc3cccc([N+](=O)[O-])c3)nc2n1 the results were MITF inh inactive and NOMO-1 viab inactive.
Screening O=C(O)c1cc(C23CC4CC(CC(C4)C2)C3)ccc1O returned MITF inh inactive, NOMO-1 viab inactive and Shh pathway inh inactive.
`C[C@H]1CN([C@@H](C)CO)C(=O)c2cccc(NC(=O)c3ccc(-c4nccs4)cc3)c2O[C@H]1CN(C)Cc1ccc(C(F)(F)F)cc1` gave MITF inh inactive, NOMO-1 viab inactive and Shh pathway inh inactive.
Screening COc1ccc(CN(C)C[C@@H]2Oc3c(NS(=O)(=O)c4ccc(OC)cc4)cccc3C(=O)N([C@@H](C)CO)C[C@H]2C)cc1 returned MITF inh inactive, NOMO-1 viab inactive and Shh pathway inh inactive.
